The supplement of paper PMC8728848
Shown is part of a subset that was picked to be rich in the strongest signals.

Tests used:
Assay in all cases: glycan array binding signal (z-score within array); higher = stronger binding
Details in all cases: glycan notation: IUPAC condensed, linker removed
Fuc(a1-2)Gal = biological target: Fuc(a1-2)Gal
How it was run: (§1)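 Glycan array binding is given as a within-array Z-score, which can be read as non-binding when negative. The arrays, 3228 of them, came from the Consortium for Functional Glycomics database and were retained only where the protein sequence was available. Z-scores were averaged across arrays of the same protein sequence at different concentrations or buffers and across linkers.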

[1] = biological target: Fuc(a1-2)Gal(b1-3)GlcNAc(b1-2)Man(a1-3)[Fuc(a1-2)Gal(b1-3)GlcNAc(b1-2)Man(a1-6)]Man(b1-4)GlcNAc(b1-4)GlcNAc
How it was run: as §1

[2] = biological target: Fuc(a1-2)Gal(b1-3)GlcNAc(b1-3)[Gal(b1-4)GlcNAc(b1-6)]Gal(b1-4)Glc
How it was run: as §1

[3] = biological target: Fuc(a1-2)Gal(b1-3)[Fuc(a1-4)]GlcNAc(b1-3)[Gal(b1-4)GlcNAc(b1-6)]Gal(b1-4)Glc
How it was run: as §1

[4] = biological target: Fuc(a1-2)Gal6S(b1-3)GlcNAc6S
How it was run: as §1

[5] = biological target: Fuc(a1-2)[Gal(a1-3)]Gal(b1-4)GlcNAc
How it was run: as §1

[6] = biological target: Fuc(a1-2)[GalNAc(a1-3)]Gal(b1-3)GlcNAc(b1-2)Man(a1-3)[Fuc(a1-2)[GalNAc(a1-3)]Gal(b1-3)GlcNAc(b1-2)Man(a1-6)]Man(b1-4)GlcNAc(b1-4)GlcNAc
How it was run: as §1

[7] = biological target: Fuc(a1-2)[GalNAc(a1-3)]Gal(b1-3)GlcNAc(b1-3)GalNAc
How it was run: as §1

[8] = biological target: Fuc(a1-2)[GalNAc(a1-3)]Gal(b1-4)[Fuc(a1-3)]GlcNAc(b1-3)GalNAc
How it was run: as §1

[9] = biological target: Fuc(a1-3)[Gal(b1-4)]GlcNAc(b1-6)GalNAc
How it was run: as §1

[10] = biological target: Gal(a1-3)Gal(b1-3)[Fuc(a1-4)]GlcNAc(b1-2)Man(a1-3)[Gal(a1-3)Gal(b1-3)[Fuc(a1-4)]GlcNAc(b1-2)Man(a1-6)]Man(b1-4)GlcNAc(b1-4)GlcNAc
How it was run: as §1

Gal(a1-3)Gal(b1-4)GlcNAc = biological target: Gal(a1-3)Gal(b1-4)GlcNAc
How it was run: as §1

[11] = biological target: Gal(a1-3)Gal(b1-4)[Fuc(a1-3)]GlcNAc
How it was run: as §1

Gal(a1-3)GalNAc = biological target: Gal(a1-3)GalNAc
How it was run: as §1

[12] = biological target: Gal(a1-4)Gal(b1-3)GlcNAc(b1-2)Man(a1-3)[Gal(a1-4)Gal(b1-3)GlcNAc(b1-2)Man(a1-6)]Man(b1-4)GlcNAc(b1-4)GlcNAc
How it was run: as §1

[13] = biological target: Gal(b1-3)GalNAc(b1-4)Gal(b1-4)Glc
How it was run: as §1

[14] = biological target: Gal(b1-3)GlcNAc(b1-2)Man(a1-3)[Gal(b1-3)GlcNAc(b1-2)Man(a1-6)]Man(b1-4)GlcNAc(b1-4)GlcNAc
How it was run: as §1

[15] = biological target: Gal(b1-3)GlcNAc(b1-3)Gal(b1-4)Glc
How it was run: as §1

[16] = biological target: Gal(b1-3)GlcNAc(b1-3)Gal(b1-4)[Fuc(a1-3)]GlcNAc(b1-6)[Gal(b1-3)GlcNAc(b1-3)]Gal(b1-4)Glc
How it was run: as §1

[17] = biological target: Gal(b1-3)[Neu5Ac(a2-6)]GalNAc
How it was run: as §1

[18] = biological target: Gal(b1-3)[Neu5Ac(a2-6)]GlcNAc(b1-4)Gal(b1-4)Glc
How it was run: as §1

[19] = biological target: Gal(b1-4)GlcNAc(b1-2)Man(a1-3)[Gal(b1-4)GlcNAc(b1-2)Man(a1-6)][GlcNAc(b1-4)]Man(b1-4)GlcNAc(b1-4)[Fuc(a1-6)]GlcNAc
How it was run: as §1

[20] = biological target: Gal(b1-4)GlcNAc(b1-3)Gal(b1-4)GlcNAc(b1-3)Gal(b1-4)GlcNAc(b1-2)Man(a1-3)[Gal(b1-4)GlcNAc(b1-3)Gal(b1-4)GlcNAc(b1-3)Gal(b1-4)GlcNAc(b1-2)Man(a1-6)]Man(b1-4)GlcNAc(b1-4)GlcNAc
How it was run: as §1

[21] = biological target: Gal(b1-4)GlcNAc(b1-3)Gal(b1-4)GlcNAc(b1-3)Gal(b1-4)GlcNAc(b1-3)Gal(b1-4)GlcNAc(b1-2)Man(a1-3)[Gal(b1-4)GlcNAc(b1-3)Gal(b1-4)GlcNAc(b1-3)Gal(b1-4)GlcNAc(b1-3)Gal(b1-4)GlcNAc(b1-2)Man(a1-6)]Man(b1-4)GlcNAc(b1-4)GlcNAc
How it was run: as §1

[22] = biological target: Gal(b1-4)GlcNAc(b1-3)Gal(b1-4)GlcNAc(b1-3)Gal(b1-4)GlcNAc(b1-3)Gal(b1-4)GlcNAc(b1-2)[Gal(b1-4)GlcNAc(b1-3)Gal(b1-4)GlcNAc(b1-3)Gal(b1-4)GlcNAc(b1-3)Gal(b1-4)GlcNAc(b1-6)]Man(a1-6)[Gal(b1-4)GlcNAc(b1-3)Gal(b1-4)GlcNAc(b1-3)Gal(b1-4)GlcNAc(b1-3)Gal(b1-4)GlcNAc(b1-2)Man(a1-3)]Man(b1-4)GlcNAc(b1-4)[Fuc(a1-6)]GlcNAc
How it was run: as §1

[23] = biological target: Gal(b1-4)GlcNAc(b1-3)Gal(b1-4)GlcNAc(b1-3)Gal(b1-4)GlcNAc(b1-3)Gal(b1-4)GlcNAc(b1-3)Gal(b1-4)GlcNAc(b1-2)[Gal(b1-4)GlcNAc(b1-3)Gal(b1-4)GlcNAc(b1-3)Gal(b1-4)GlcNAc(b1-3)Gal(b1-4)GlcNAc(b1-3)Gal(b1-4)GlcNAc(b1-6)]Man(a1-6)[Gal(b1-4)GlcNAc(b1-3)Gal(b1-4)GlcNAc(b1-3)Gal(b1-4)GlcNAc(b1-3)Gal(b1-4)GlcNAc(b1-3)Gal(b1-4)GlcNAc(b1-2)Man(a1-3)]Man(b1-4)GlcNAc(b1-4)[Fuc(a1-6)]GlcNAc
How it was run: as §1

[24] = biological target: Gal(b1-4)GlcNAc(b1-3)[Fuc(a1-3)GlcNAc(b1-6)]Gal(b1-4)Glc
How it was run: as §1

B1: Sp8391B-bot-388-20-388 (Bacteroides ovatus) (protein)
chain: GCQNNDENEQHYDNKLFISASNFTKEILFKAGDTNVETGLSVAIAKPEEHDIKVTMSPAPELLSTYKLAYYDETAVLLSEEHYSMPETSTTIKSGSIVSPELPIEFINTGELDIKTTYVLPVTIKSVEGIGVLQSAKTYYYVFRGASLINVVCNISRNRAYPDFKNDSKFNNLTENTMEILFKANSFPNTLNTLMGIESNYLLRIGDATIPNNQLQVATSVNNCTSADLQLESGKWYHVAVAFNKGNVKVYINGVEKLSGSTGKSSVSLGAKHTNEEDGSRCFWVGYSYKDDRYFDGVVSEVRIWNRALTAEEIQATNHFYTIEPESEGLIAYWKFDEGSGTVAKDYSVSGYDLTIEKEPKWESVSLPQ
glycan array binding signal (z-score) (Fuc(a1-2)Gal): -0.522 | glycan array binding signal (z-score) [1]: 2.69 | glycan array binding signal (z-score) [2]: -0.322 | glycan array binding signal (z-score) [3]: 1.29 | glycan array binding signal (z-score) [4]: -0.154 | glycan array binding signal (z-score) [5]: -0.199 | glycan array binding signal (z-score) [6]: 0.439 | glycan array binding signal (z-score) [7]: -0.474 | glycan array binding signal (z-score) [8]: -0.673 | glycan array binding signal (z-score) [9]: 4.03 | glycan array binding signal (z-score) [10]: 8.13 | glycan array binding signal (z-score) (Gal(a1-3)Gal(b1-4)GlcNAc): -0.489 | glycan array binding signal (z-score) [11]: -0.616 | glycan array binding signal (z-score) (Gal(a1-3)GalNAc): -0.069 | glycan array binding signal (z-score) [12]: 2.6 | glycan array binding signal (z-score) [13]: 0.437 | glycan array binding signal (z-score) [14]: 3.77 | glycan array binding signal (z-score) [15]: 0.105 | glycan array binding signal (z-score) [16]: 12.8 | glycan array binding signal (z-score) [17]: -0.208 | glycan array binding signal (z-score) [18]: -0.044 | glycan array binding signal (z-score) [19]: -0.897 | glycan array binding signal (z-score) [20]: 2.45 | glycan array binding signal (z-score) [21]: 2.49 | glycan array binding signal (z-score) [22]: -0.629 | glycan array binding signal (z-score) [23]: -0.112 | glycan array binding signal (z-score) [24]: 0.415
